# A number with no mark means an inactive call. Inconclusive results are not listed. A call without a number means that no potency is given here. Calls of active or inactive are those of the source. Unless noted, calls come from the whole dose curve; as a rule, active = well fitted curve in the direction sought with a large enough effect in the repeat runs; inconclusive = weak or mixed curves; inactive = no such curve, though single readings can be large; an effect the other way counts as inactive or inconclusive.
# Tests used:
# [1] = qHTS assay to identify small molecule agonists of the sonic hedgehog signaling (Shh) pathway (AID 1259368; calls by dose curve;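 note: NIH/3T3-derived 3T3Gli1-Luc cells carrying a stable Gli1-driven firefly luciferase reporter; series mostly up to about 92 µM; nearly all actives have a fitted effect of over 15% in size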)
# Summary of the method: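 A Gli1 transcriptional response element controlled firefly luciferase in 3T3Gli1-Luc cells. Compounds and a positive control were added 4 hr after plating, and cells were incubated a further 24 hr at 37 C before luminescence detection.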
# [2] = biological target: Estrogen receptor beta (Homo sapiens) (UniProt Q92731); assay: qHTS assay to identify small molecule agonists of the estrogen receptor beta (ER-beta) signaling pathway (AID 1259377; active = well fitted activation curve with a large enough effect in the signal ratio in the repeat runs, not every such curve was filed as active; the % refers to the signal ratio)
# Chain of Estrogen receptor beta (Homo sapiens) (Q92731 whole entry, looked up): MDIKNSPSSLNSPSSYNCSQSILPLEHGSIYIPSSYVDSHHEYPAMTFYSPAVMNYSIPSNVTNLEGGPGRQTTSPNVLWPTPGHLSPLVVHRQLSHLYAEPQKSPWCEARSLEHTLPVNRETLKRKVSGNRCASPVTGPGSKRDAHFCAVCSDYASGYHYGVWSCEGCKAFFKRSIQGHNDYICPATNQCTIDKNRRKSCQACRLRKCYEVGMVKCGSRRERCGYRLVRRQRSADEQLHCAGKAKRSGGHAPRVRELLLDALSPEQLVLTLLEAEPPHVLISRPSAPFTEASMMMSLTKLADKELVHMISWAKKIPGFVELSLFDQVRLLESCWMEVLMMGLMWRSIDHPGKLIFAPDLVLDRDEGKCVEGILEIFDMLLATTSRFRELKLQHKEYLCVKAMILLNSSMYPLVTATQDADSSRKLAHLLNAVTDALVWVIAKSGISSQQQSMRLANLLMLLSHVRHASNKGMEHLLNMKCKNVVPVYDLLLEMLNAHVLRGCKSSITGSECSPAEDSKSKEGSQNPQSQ
# Summary of the method: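 In HEK293T cells bearing a UAS-beta-lactamase reporter under ER-beta control, DMSO-delivered compounds were incubated for 16 hr at 37C. Activity was detected as fluorescence 2 hours after LiveBLAzer B/G FRET substrate addition.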
# [3] = qHTS assay to identify small molecule agonists of the androgen receptor (AR) signaling pathway in the presence of an antagonist - cell viability counter screen (AID 1259379); note: nearly all actives have a fitted effect of over 25% in size; note: potency is the fitted concentration of half-maximal effect
# Summary of the method: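 Seed MDA-kb2 at 3,000 cells/well; incubate 5 hr, 37C, 0% CO2. Add nilutamide to 3.0uM final, then pin compounds at 15 concentrations. Incubate 16 hr. Add CellTiter-Fluor at 15 hr, read fluorescence after 1 hr.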
# [4] = qHTS assay to identify small molecule agonists of the estrogen receptor beta (ER-beta) signaling pathway - cell viability counter screen (AID 1259380); note: nearly all actives have a fitted effect of over 30% in size; note: potency is the fitted concentration of half-maximal effect
# Summary of the method: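 CellTiter-Glo read, 30 min RT, same wells as bla assay; cells ER-beta-UAS-bla HEK293T; 16 hr compound, 37C; medium 2% charcoal-stripped FBS.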
# [5] = biological target: Estrogen receptor (Homo sapiens) (UniProt P03372); assay: qHTS assay to identify small molecule agonists of the estrogen receptor alpha (ER-alpha) signaling pathway in the presence of an antagonist (AID 1259383; calls by dose curve; note: nearly all actives have a fitted effect of over 15% in size; note: potency is the fitted concentration of half-maximal effect; for activation: top concentration of the series differs between compounds)
# Chain of Estrogen receptor (Homo sapiens) (P03372 whole entry, looked up): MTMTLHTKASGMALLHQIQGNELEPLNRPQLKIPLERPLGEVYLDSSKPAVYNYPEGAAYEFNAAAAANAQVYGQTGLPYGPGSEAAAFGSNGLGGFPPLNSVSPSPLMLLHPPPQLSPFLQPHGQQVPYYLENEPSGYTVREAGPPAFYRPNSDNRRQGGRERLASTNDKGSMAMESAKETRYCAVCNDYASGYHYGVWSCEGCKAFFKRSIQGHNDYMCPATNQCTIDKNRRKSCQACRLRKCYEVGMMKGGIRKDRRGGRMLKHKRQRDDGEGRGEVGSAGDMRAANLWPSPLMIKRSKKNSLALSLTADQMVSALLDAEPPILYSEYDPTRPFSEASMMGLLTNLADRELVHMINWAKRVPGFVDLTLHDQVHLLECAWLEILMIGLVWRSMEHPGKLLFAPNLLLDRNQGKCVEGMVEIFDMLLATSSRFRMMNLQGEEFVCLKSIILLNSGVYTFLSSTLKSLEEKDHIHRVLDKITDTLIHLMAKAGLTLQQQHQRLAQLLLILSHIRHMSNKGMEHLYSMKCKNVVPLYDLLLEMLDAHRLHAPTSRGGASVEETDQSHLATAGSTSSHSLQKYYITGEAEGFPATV
# Summary of the method: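 Stably transfected VM7Luc4E2 reporter cells, kept 5 days in charcoal-stripped serum, received ICI-182,780 at 10.0nM final before compound addition. Following 22hr incubation at 37C and 5% CO2, luciferase signal was read by luminescence.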
# [6] = qHTS assay to identify small molecule agonists of the estrogen receptor alpha (ER-alpha) signaling pathway in the presence of an antagonist - cell viability counter screen (AID 1259386);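 note: series mostly up to about 92 µM; cells exposed to compounds for 22 h at 37 °C before the viability read; nearly all actives have a fitted effect of over 30% in size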
# Summary of the method: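 Viability counter screen using VM7Luc4E2 (full-length ER-alpha, four ERE-luciferase). The cells were treated with compounds alongside ICI-182,780 10.0nM for 22hr, and live-cell protease fluorescence was quantified with CellTiter-Fluor.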
# [7] = biological target: Progesterone receptor (Homo sapiens) (UniProt P06401); assay: qHTS assay to identify small molecule agonists of the progesterone receptor (PR) signaling pathway (AID 1346784; calls by dose curve; note: nearly all actives have a fitted effect of over 30% in size)
# Chain of Progesterone receptor (Homo sapiens) (P06401 whole entry, looked up): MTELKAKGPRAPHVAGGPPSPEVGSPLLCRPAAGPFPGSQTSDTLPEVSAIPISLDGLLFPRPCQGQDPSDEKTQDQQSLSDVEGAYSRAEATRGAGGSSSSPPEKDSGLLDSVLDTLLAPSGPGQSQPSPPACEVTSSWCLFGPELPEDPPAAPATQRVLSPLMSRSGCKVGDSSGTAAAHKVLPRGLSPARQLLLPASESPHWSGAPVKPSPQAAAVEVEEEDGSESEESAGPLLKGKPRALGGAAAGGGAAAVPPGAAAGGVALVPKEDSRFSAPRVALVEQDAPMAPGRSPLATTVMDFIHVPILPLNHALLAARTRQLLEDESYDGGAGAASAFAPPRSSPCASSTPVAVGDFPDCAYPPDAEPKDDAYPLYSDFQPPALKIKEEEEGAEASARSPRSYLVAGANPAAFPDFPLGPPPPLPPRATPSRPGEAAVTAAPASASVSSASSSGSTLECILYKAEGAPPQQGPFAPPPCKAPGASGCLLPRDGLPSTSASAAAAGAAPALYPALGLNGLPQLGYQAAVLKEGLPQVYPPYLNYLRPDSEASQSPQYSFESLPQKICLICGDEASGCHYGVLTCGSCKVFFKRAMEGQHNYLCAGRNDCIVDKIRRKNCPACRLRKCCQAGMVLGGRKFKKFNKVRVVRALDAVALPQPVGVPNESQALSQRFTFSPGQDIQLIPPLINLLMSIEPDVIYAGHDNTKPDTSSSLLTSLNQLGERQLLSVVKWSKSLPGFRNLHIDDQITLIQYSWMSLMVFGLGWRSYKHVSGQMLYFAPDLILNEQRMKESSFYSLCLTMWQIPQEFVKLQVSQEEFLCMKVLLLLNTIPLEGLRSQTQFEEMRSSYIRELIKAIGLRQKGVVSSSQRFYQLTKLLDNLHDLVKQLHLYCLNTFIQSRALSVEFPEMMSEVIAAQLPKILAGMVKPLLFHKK
# Summary of the method: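 Using charcoal-stripped serum (2%) to limit endogenous steroids, PR-UAS-bla HEK 293T cells received compounds for 16 hr at 37C after 6 hr plating; beta-lactamase FRET fluorescence was recorded following 2 hr substrate loading at room temperature.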
# [8] = qHTS assay to identify small molecule agonists of the progesterone receptor (PR) signaling pathway - cell viability counter screen (AID 1346799; calls by dose curve; note: nearly all actives have a fitted effect of over 45% in size)
# Summary of the method: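 Cytotoxicity in PR-bla HEK293T cells: 16 h compound, 37C; CellTiter-Glo added post-FRET read; luminescence after 30 min RT.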
# [9] = qHTS assay to identify small molecule agonists of the TGF-beta/Smad signaling pathway - cell viability counter screen (AID 1346829); note: top concentration of the series differs between compounds; nearly all actives have a fitted effect of over 45% in size
# Summary of the method: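 Tox21 qHTS format: SBE-bla HEK 293T cells treated with DMSO-dissolved compounds for 5 hr; CellTiter-Glo luminescence after 30 min at room temperature.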
# [10] = biological target: Thyrotropin-releasing hormone receptor (Homo sapiens) (UniProt P34981); assay: qHTS assay to identify small molecule antagonists of the thyrotropin-releasing hormone receptor (TRHR) signaling pathway (AID 1346877; active = well fitted inhibition curve with a large enough effect in the repeat runs, not every such curve was filed as active; note: series mostly up to about 51 µM)
# Chain of Thyrotropin-releasing hormone receptor (Homo sapiens) (P34981 whole entry, looked up): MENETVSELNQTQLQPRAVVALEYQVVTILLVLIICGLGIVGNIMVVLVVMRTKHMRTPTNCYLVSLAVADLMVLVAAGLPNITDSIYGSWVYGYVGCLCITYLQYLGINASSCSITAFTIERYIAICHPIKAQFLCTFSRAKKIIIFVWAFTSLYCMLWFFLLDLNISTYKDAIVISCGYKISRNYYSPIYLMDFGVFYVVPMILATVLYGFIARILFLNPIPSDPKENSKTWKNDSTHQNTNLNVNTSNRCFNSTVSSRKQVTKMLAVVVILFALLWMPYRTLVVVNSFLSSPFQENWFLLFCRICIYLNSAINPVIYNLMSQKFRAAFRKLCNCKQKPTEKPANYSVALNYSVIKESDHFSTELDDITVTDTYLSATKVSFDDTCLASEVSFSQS
# Summary of the method: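 Following an 18 h incubation at 37 °C and a 2 h calcium dye load, TRHR-HEK293 cells were exposed to compound (5 min, room temperature) and challenged with TRH, 1 nM final.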
# [11] = biological target: Estrogen receptor beta (Homo sapiens) (UniProt Q92731); assay: qHTS assay to identify small molecule antagonists of the estrogen receptor beta (ER-beta) signaling pathway (AID 1259378; active = well fitted inhibition curve with a large enough effect in the signal ratio in the repeat runs, not every such curve was filed as active; the % refers to the signal ratio; note: potency is the fitted concentration of half-maximal effect)
# Summary of the method: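 ER-beta-UAS-bla HEK293T (GripTite) cells in 2% charcoal-stripped FBS medium were preincubated 6 hr at 37C, dosed with compound, then stimulated with 1 nM E2 (final) for 16 hr; beta-lactamase reporter read by B/G FRET fluorescence after 2 hr substrate loading.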
# [12] = qHTS assay to identify small molecule antagonists of the estrogen receptor beta (ER-beta) signaling pathway - cell viability counter screen (AID 1259382); note: series mostly up to about 92 µM; nearly all actives have a fitted effect of over 55% in size
# Summary of the method: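 In this multiplexed counter screen, cells were seeded at 2,000 per well in medium with 2% charcoal-stripped FBS and incubated 6 hr before compound and 1nM final E2 were added. Sixteen hours later, ATP-based luminescence reported viability.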
# [13] = qHTS assay to identify small molecule agonists or antagonists of the thyroid stimulating hormone receptor (TSHR) signaling pathway - wild type cell line counter screen (AID 1259384; calls by dose curve)
# Summary of the method: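 Wild-type HEK293 cells were plated 18 h at 37 C/5% CO2, pin-dosed with compound plus Ro20-1724 medium, held 30 min at room temperature, then given cAMP-d2 and anti-cAMP-cryptate; fluorescence was read after 1 h. Fifteen concentrations, triplicate.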
# [14] = biological target: Thyrotropin receptor (Homo sapiens) (UniProt P16473); assay: qHTS assay to identify small molecule antagonists of the thyroid stimulating hormone receptor (TSHR) signaling pathway (AID 1259385; calls by dose curve; note: nearly all actives have a fitted effect of over 20% in size)
# Chain of Thyrotropin receptor (Homo sapiens) (P16473 whole entry, looked up): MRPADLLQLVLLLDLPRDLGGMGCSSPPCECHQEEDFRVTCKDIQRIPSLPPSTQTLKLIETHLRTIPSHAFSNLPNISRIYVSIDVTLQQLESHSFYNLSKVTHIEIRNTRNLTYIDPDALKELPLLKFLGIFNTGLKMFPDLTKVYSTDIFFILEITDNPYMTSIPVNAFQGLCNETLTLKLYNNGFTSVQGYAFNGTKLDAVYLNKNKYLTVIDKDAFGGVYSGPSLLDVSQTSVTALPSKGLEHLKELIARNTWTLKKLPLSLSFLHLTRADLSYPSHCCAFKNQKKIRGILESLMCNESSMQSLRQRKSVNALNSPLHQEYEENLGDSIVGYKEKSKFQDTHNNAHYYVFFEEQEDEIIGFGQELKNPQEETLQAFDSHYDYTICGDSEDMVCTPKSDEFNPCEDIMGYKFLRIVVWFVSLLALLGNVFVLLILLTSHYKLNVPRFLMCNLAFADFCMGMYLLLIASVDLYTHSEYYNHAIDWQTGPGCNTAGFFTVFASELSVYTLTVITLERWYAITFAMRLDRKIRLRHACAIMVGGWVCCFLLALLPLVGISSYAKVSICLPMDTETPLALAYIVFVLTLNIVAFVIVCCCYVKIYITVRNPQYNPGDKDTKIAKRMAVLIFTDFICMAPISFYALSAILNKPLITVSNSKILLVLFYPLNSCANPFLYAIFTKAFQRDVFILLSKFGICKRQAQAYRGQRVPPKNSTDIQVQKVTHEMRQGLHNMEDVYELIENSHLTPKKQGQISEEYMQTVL
# Summary of the method: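 TSHR-HEK293 cells were plated and held 18 h at 37C/5% CO2, then given compound plus Ro20-1724 and stimulated with TSH at 1.5 ng/mL final. After 30 min at room temperature, cAMP was detected with cAMP-d2/anti-cAMP-cryptate (1 h) by fluorescence.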
# [15] = biological target: Progesterone receptor (Homo sapiens) (UniProt P06401); assay: qHTS assay to identify small molecule antagonists of the progesterone receptor (PR) signaling pathway (AID 1346795; active = well fitted inhibition curve with a large enough effect in the signal ratio in the repeat runs, not every such curve was filed as active; the % refers to the signal ratio; note: potency is the fitted concentration of half-maximal effect)
# Summary of the method: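 Inhibition of R5020-induced (1 nM final) beta-lactamase reporter signal in PR-UAS-bla HEK293T cells was scored by FRET fluorescence after overnight (16 hr) compound treatment.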
# [16] = qHTS assay to identify small molecule antagonists of the progesterone receptor (PR) signaling pathway - cell viability counter screen (AID 1346798); note: series mostly up to about 92 µM; nearly all actives have a fitted effect of over 50% in size
# Summary of the method: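 ATP content as viability readout: CellTiter-Glo luminescence, 30 min room temperature, in PR-UAS-bla HEK293T cells after 16 hr compound/R5020 treatment at 37C and 5% CO2.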
# [17] = qHTS assay to identify small molecule antagonists of the TGF-beta/Smad signaling pathway - cell viability counter screen (AID 1346824); note: nearly all actives have a fitted effect of over 50% in size
# Summary of the method: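 SBE-bla HEK 293T cells were plated overnight at 37 C, then given compounds in DMSO plus TGF-beta1 (added as 0.25 ng/mL solution) for 5 hr. After the bla read, CellTiter-Glo was added to the same wells and luminescence read after 30 min at room temperature.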
# [18] = qHTS assay to identify small molecule agonists of the TGF-beta/Smad signaling pathway (AID 1346859; active = well fitted activation curve with a large enough effect in the signal ratio in the repeat runs, not every such curve was filed as active; the % refers to the signal ratio; note: series mostly up to about 77 µM)
# Summary of the method: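 Stable Smad binding element-beta-lactamase HEK 293T cells; 5 hr compound exposure at 37 C under 5% CO2; 2 hr room-temperature substrate step; fluorescence excited at 405 nm, collected at 460 nm and 530 nm.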
# [19] = qHTS assay to identify small molecule antagonists of the sonic hedgehog signaling (Shh) pathway (AID 1259369; calls by dose curve; note: nearly all actives have a fitted effect of over 45% in size)
# Summary of the method: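 For antagonist detection, the reporter line received test compounds together with conditioned medium, incubated 24hr at 37 C, 5% CO2, then luminescence was recorded following 30min room-temperature luciferase reagent incubation.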
# [20] = biological target: Androgen receptor (Homo sapiens) (UniProt P10275); assay: qHTS assay to identify small molecule agonists of the androgen receptor (AR) signaling pathway in the presence of an antagonist (AID 1259381; calls by dose curve; note: nearly all actives have a fitted effect of over 15% in size)
# Chain of Androgen receptor (Homo sapiens) (P10275 whole entry, looked up): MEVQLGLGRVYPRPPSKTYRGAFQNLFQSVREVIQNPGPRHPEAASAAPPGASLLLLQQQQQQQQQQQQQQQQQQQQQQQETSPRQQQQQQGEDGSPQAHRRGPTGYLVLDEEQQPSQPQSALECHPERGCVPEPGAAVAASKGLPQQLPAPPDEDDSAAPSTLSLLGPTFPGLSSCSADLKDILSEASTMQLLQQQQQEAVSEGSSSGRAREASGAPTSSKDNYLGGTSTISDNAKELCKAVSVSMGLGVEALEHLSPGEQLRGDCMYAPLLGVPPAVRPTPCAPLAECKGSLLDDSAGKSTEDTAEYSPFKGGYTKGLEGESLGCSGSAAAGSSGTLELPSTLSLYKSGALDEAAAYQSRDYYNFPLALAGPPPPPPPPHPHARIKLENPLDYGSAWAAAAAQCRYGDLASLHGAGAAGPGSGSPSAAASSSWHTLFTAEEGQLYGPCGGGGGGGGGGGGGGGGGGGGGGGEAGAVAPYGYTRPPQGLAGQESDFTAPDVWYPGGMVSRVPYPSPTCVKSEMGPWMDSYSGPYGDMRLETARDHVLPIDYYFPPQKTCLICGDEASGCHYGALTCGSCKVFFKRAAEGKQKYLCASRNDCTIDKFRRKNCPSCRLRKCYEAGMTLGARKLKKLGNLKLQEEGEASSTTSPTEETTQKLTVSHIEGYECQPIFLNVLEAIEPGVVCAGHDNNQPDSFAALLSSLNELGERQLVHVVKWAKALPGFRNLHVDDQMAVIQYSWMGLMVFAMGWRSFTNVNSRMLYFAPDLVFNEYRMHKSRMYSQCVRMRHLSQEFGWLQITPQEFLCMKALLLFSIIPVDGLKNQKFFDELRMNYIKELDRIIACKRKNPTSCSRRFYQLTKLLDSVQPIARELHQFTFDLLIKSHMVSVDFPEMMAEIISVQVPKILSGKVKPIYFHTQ
# Summary of the method: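 Test compounds at 15 concentrations were incubated for 16hr with MDA-kb2 reporter cells in presence of 3.0uM nilutamide (final). Signal: ONE-Glo luciferase luminescence.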
SMILES,Potency [1],outcome [2],Potency [3],Potency [4],Potency [5],outcome [6],Potency [7],Potency [8],outcome [9],outcome [10],Potency [11],Potency [12],outcome [13],Potency [14],Potency [15],Potency [16],outcome [17],outcome [18],Potency [19],Potency [20]
CN(C)C(=O)C(CCN1CCC(O)(c2ccc(Cl)cc2)CC1)(c1ccccc1)c1ccccc1,inactive,inactive,29.8 µM (active),26.6 µM (active),inactive,inactive,inactive,inactive,inactive,inactive,–,–,–,–,–,–,–,–,–,–
Oc1ccc2c(c1)OC[C@@H](N1CCC(O)(c3ccc(F)cc3)CC1)[C@H]2O,–,–,inactive,–,–,inactive,inactive,inactive,inactive,inactive,inactive,inactive,inactive,inactive,10.6 µM (active),inactive,inactive,inactive,–,–
NC(=O)c1ncn([C@@H]2O[C@H](CO)[C@@H](O)[C@H]2O)c1O,inactive,–,inactive,inactive,–,–,inactive,inactive,inactive,inactive,inactive,inactive,inactive,inactive,inactive,inactive,inactive,inactive,–,–
CC(CCO)CCCC(C)(C)O (stereo unspecified),inactive,–,inactive,–,–,inactive,inactive,inactive,inactive,inactive,inactive,–,–,–,inactive,inactive,inactive,inactive,–,–
C=C(C)[C@H]1CC=C(C)CC1,inactive,–,inactive,inactive,inactive,inactive,inactive,inactive,inactive,–,–,inactive,–,–,inactive,inactive,inactive,inactive,–,–
CCCCCCCCCCCCI,inactive,–,inactive,–,–,inactive,inactive,inactive,inactive,inactive,–,inactive,inactive,inactive,inactive,inactive,inactive,inactive,–,–
Nc1ccn(C2CO[C@H](CO)O2)c(=O)n1 (stereo partly specified),inactive,inactive,inactive,inactive,inactive,inactive,inactive,inactive,inactive,–,inactive,inactive,inactive,inactive,inactive,inactive,–,inactive,–,–
O=S(=O)(c1cccc2cnccc12)N1CCCNCC1,inactive,–,inactive,–,–,inactive,inactive,inactive,inactive,inactive,inactive,inactive,inactive,inactive,–,inactive,inactive,inactive,–,–
C(=C(c1ccccc1)c1ccccc1)c1ccccc1,inactive,inactive,inactive,–,17.2 µM (active),inactive,inactive,–,inactive,inactive,1.54 µM (active),inactive,–,–,12.2 µM (active),–,inactive,inactive,–,–
CCOC(=O)[C@H](CCc1ccccc1)N[C@@H](C)C(=O)N1CCC[C@H]1C(=O)O,inactive,–,inactive,–,–,inactive,–,inactive,inactive,inactive,–,–,inactive,inactive,–,inactive,inactive,inactive,inactive,–
CCOC(=O)Cn1c(=O)sc2cccc(Cl)c21,inactive,inactive,inactive,–,inactive,inactive,inactive,inactive,inactive,inactive,inactive,inactive,inactive,inactive,–,inactive,–,inactive,–,–
CC/C=C\C#N,inactive,inactive,inactive,inactive,inactive,inactive,inactive,inactive,inactive,inactive,inactive,–,inactive,inactive,inactive,inactive,inactive,inactive,–,–
O=C(O)Cc1cc(I)c(Oc2cc(I)c(O)c(I)c2)c(I)c1,inactive,–,inactive,–,inactive,inactive,–,–,inactive,–,–,–,–,–,18.9 µM (active),inactive,–,inactive,–,–
CCOC(=O)Nc1ccc2c(c1)N(C(=O)CCN1CCOCC1)c1ccccc1S2,inactive,inactive,inactive,inactive,inactive,inactive,inactive,inactive,inactive,–,inactive,inactive,inactive,inactive,–,–,inactive,inactive,–,inactive
C=CCOc1nc(OCC=C)nc(OCC=C)n1,inactive,inactive,inactive,inactive,–,inactive,inactive,inactive,inactive,inactive,inactive,inactive,inactive,inactive,inactive,inactive,inactive,inactive,–,–

# Reference: PubChem BioAssay (Tox21)
